# Compounds with a hit are over-represented: about 2.5% of the library has one in this group of screens.
# GRK2 aptamer HTS = human GRK2 inhibition via aptamer displacement | P25098 | bead flow cytometry, FAM-aptamer displacement from GRK2 | inhibition of aptamer binding, % at 10 µM | 330,000 tested, 0.59% active;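 active = inhibition of aptamer binding above 40%, roughly 3 SD of noise, on plates passing a quality check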;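 also: median bead fluorescence of bound FAM aptamer so fluorescent compounds give negative values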
# Target sequence (P25098 whole entry, looked up): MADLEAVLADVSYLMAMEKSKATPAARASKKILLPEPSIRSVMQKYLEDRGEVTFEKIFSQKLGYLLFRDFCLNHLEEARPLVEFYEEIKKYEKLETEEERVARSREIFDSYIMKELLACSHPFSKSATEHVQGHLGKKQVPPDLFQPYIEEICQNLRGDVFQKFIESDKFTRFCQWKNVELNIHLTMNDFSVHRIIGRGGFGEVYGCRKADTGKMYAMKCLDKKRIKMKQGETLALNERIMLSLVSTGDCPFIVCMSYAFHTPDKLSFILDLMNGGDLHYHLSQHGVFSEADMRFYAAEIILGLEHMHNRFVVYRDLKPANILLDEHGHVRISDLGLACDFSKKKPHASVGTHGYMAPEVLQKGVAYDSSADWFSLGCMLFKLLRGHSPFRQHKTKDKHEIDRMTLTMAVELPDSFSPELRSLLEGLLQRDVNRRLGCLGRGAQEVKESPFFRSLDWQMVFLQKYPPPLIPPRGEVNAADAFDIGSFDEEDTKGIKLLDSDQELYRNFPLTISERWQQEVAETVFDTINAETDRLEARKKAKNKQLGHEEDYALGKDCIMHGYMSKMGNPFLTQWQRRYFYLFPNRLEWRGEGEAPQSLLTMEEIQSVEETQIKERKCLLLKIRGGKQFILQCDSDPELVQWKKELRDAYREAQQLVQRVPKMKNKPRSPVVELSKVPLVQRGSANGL
# MEKK2wt PB1 HTS = raises or lowers MEK5 binding to wildtype human MEKK2 PB1 domain; Q9Y2U5; bead flow cytometry, Alexa488-MEK5 binding to MEKK2 WT; actives lie on both sides; binding response (% of control), % at 10 µM; 290,000 tested, 1.1% active; AID 1531; in the data active = binding response below about 67% or above about 130%
# MEKK3 PB1 HTS = raises or lowers MEK5 binding to the human MEKK3 PB1 domain. bead-based flow cytometry, Alexa488-MEK5 binding to MEKK3; actives lie on both sides; 0 = blocked by unlabeled MEK5, 100 = vehicle. AID 1529. Q99759. binding response (% of control), % at 10 µM. 290,000 tested, 1.4% active;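 active = binding response more than 3 SD above or below the average of its plate-row segment, actives on both sides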;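 also: Alexa488 bead fluorescence after subtracting the streptavidin-only scavenger bead signal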
# MEKK2 mut-MEK5 = signal of MEK5 binding to mutant human MEKK2 PB1 domain. bead flow cytometry, Alexa488-MEK5 binding to MEKK2 mutant. AID 1530. percent response, % at 10 µM. 290,000 tested, 0.35% active; in the data active = percent response above about 24%, passing the limit was not always enough
# GRK2 CP1 = confirmation of human GRK2 inhibitors displacing RNA aptamer; shares compounds with GRK2 aptamer HTS; bead-bound GRK2, FAM-aptamer displacement, flow cytometry; aptamer displacement, % at 10 µM; 2,000 tested, 4% active; AID 504451;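 active = aptamer displacement above 40%, near three times the noise of non-fluorescent compounds, on plates passing quality checks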;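 also: negative values mostly reflect intrinsic compound fluorescence rather than true enhancement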
# FAM quench CP1 = aptamer fluorescence quenching in GRK2 counter-screen | Carboxyfluorescein RNA aptamer on beads, flow cytometry quenching; hits give low values | 2,000 tested, under 10 active | shares compounds with GRK2 aptamer HTS | fluorescence response (% of DMSO), % at 10 µM | AID 504580;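 active = compounds that quench the bead-bound fluorescent RNA probe, cutting fluorescence to under half of the solvent control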;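 also: counterscreen run without GRK2 so only probe quenching by compound is measured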
# GRK2 CP2 = confirmation of human GRK2 inhibitors binding RNA aptamer site. shares compounds with GRK2 aptamer HTS. bead-bound GRK2, FAM-aptamer displacement, flow cytometry. inhibition of aptamer binding, % at 10 µM. 360 tested, under 10 active. AID 504782;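 active = inhibition of aptamer binding above 40%, about triple the noise seen with nonglowing compounds, on plates passing quality control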;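 also: negative values mostly come from compounds that fluoresce themselves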
# FAM quench SP = counter-screen for GRK2 binding hits: quenchers of fluorescent RNA aptamer; 360 tested, under 10 active; shares compounds with GRK2 aptamer HTS; fluorescence response vs DMSO, % at 10 µM; carboxyfluorescein RNA aptamer beads, flow cytometry quenching; hits give low values;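 active = response vs DMSO under 50%, meaning signal dropped by over half, treated as fluorescence quencher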;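 also: labelled aptamer on streptavidin beads without GRK2 as a quench counter-screen; 100% = bead fluorescence of DMSO wells and lower means quenching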
# Active calls of the source: *; x = no result shown.
SMILES,GRK2 aptamer HTS,MEKK2wt PB1 HTS,MEKK3 PB1 HTS,MEKK2 mut-MEK5,GRK2 CP1,FAM quench CP1,others
O=C(CSc1ccccc1)Nc1ccc(-c2nc3ccccc3[nH]2)cc1,100*,86,94,-4,x,x,GRK2 CP2=12;FAM quench SP=101
C=CCn1c(NC(=O)c2ccccc2Cl)c(C#N)c2nc3ccccc3nc21,43*,86,98,-9,1,101,
CN(Cc1ccccc1)C(=O)c1cccc(NC(=O)c2ccco2)c1,4,102,99,3,1,104,
COc1ccc(N2CCN(C(=O)Cn3cnc4c(cnn4-c4ccccc4)c3=O)CC2)cc1,2,94,92,-2,x,x,
S=C(NCc1ccco1)N1CCN(c2ccc(Cl)cc2)CC1,3,100,98,1,x,x,
CCN(CC(=O)Nc1c(F)cccc1F)C(=O)/C=C/c1ccc2ccccc2n1,94*,x,x,x,31,92,
CCCCc1c(O)nc2sc3cc(OC)ccc3n2c1=O,1,105,103,4,x,x,
O=C(Nc1ccc2c(c1)C(=O)OC2)c1ccc(Cl)cc1,7,104,104,7,x,x,
CCCCNCC1C(Oc2ccc(Cl)cc2)C(=O)N1c1ccccc1C (stereo not given),0,125,123,1,x,x,
COc1ccccc1NC(=O)Nc1nn(C)c2cccc(OC)c12,2,103,104,2,x,x,
S=C(NCc1ccccc1Cl)Nc1ccccc1Cl,0,98,101,-1,x,x,
O=C1OCc2ccc(NC(=O)c3sccc3Cl)cc21,73*,96,101,2,-1,101,
COc1ccc(OC)c(NC(=O)Cc2c(C(=O)O)n(C)c3ccccc23)c1,47*,103,104,8,x,x,GRK2 CP2=22;FAM quench SP=99
Cn1ccnc1C(OC(=O)c1ccccc1)C(F)(F)F (stereo not given),6,106,102,4,2,94,
Cc1cccc(NC(=O)CCS(=O)(=O)c2ccccc2)n1,6,96,102,-5,3,97,
Cc1cc(C)nc(N/N=C/c2ccccc2OCc2ccc([N+](=O)[O-])cc2)n1,0,101,96,-2,x,x,
O=C(CN1CCC(NC(=O)c2ccccc2F)CC1)NCc1ccc(F)cc1,0,106,101,7,x,x,
CSc1ccc(CN2CCN(S(=O)(=O)Cc3ccccc3)CC2)cc1,55*,101,103,2,x,x,GRK2 CP2=-29;FAM quench SP=103
COc1ccc(CC(=O)NNC(=O)c2c(-c3ccccc3Cl)noc2C)cc1OC,0,106,109,13,x,x,
CCc1ccc(S(=O)(=O)N2CCCC(N3CCN(c4ccc(OC)cc4)CC3)C2)cc1 (stereo not given),5,108,104,9,x,x,
C=CCn1cccc(C(=O)Nc2ccc(OC)c(OC)c2)c1=O,48*,106,104,0,0,97,
O=C(O)CCc1ccccc1OC(=O)c1ccccc1,1,100,100,-2,x,x,
CCN(CC)c1ccc(C(=O)NNC(=O)CCNC(=O)c2ccccc2)cc1,0,x,x,x,x,x,
O=C(N/N=C/c1ccc(O)cc1)c1ccncc1,0,101,98,2,x,x,
O=C(CN1C(=O)NC2(CCCc3ccccc32)C1=O)c1ccccc1F (stereo not given),7,x,x,x,x,x,
SMILES,GRK2 aptamer HTS,MEKK2wt PB1 HTS,MEKK3 PB1 HTS,MEKK2 mut-MEK5,GRK2 CP1,FAM quench CP1,others
COc1ccc(NC(=S)NCc2cccs2)cc1,62*,96,96,-3,0,110,
CCNC(=O)N1CCOCC1,45*,104,105,2,-6,100,
Cc1ccc(NC(=O)CCCOc2ccccc2)cc1S(=O)(=O)N1CCOCC1,75*,x,x,x,2,99,
O=C(O)c1ccc2c(c1)C(=O)/C(=C\c1ccco1)C2=O,58*,79,87,-15,-4,94,
O=C(O)c1ccc(N2C(=O)c3cccc4c(C(=O)O)ccc(c34)C2=O)cc1,70*,107,117,0,30,107,
O=C(NC1CC1)c1cccc(Oc2ccccc2)c1,21,92,95,-2,x,x,
COCCn1c(SCC(=O)Nc2c(C)n(C)n(-c3ccccc3)c2=O)nc2ccccc2c1=O,0,x,x,x,x,x,
COc1ccc(N(CC(=O)NC2CCCC2)S(=O)(=O)c2c(C)[nH]c(=O)[nH]c2=O)cc1,23,113,104,6,4,97,
O=C(c1ccccc1)c1cc([N+](=O)[O-])ccc1N1CCCC1,100*,103,124,-1,x,x,GRK2 CP2=-3;FAM quench SP=100
Cc1cc(C)nc(SCc2nnc(SCC(=O)Nc3nc(-c4ccccc4)cs3)n2C)n1,0,99,101,2,x,x,
Nc1ccc(C(=O)c2cccs2)cc1[N+](=O)[O-],2,102,102,7,x,x,
CCOc1ccc(C2(C)NC(=O)N(CCN(C)C)C2=O)cc1 (stereo not given),x,99,99,-1,x,x,
Cc1ccccc1CSc1nnc(C)c(=O)n1N,3,89,86,-4,x,x,
C=CCn1c(SCC(=O)NC2CC2)nnc1C1CC1,2,100,99,2,x,x,
CCn1c(C)nc2cc(C(=O)NNC(=O)Nc3ccc(Cl)c(Cl)c3)ccc21,0,92,94,-8,x,x,
O=C(Nc1cccc(Cl)c1)c1nc[nH]c1C(=O)N1CCN(c2ccccc2)CC1,0,x,x,x,x,x,
Cc1ccccc1-n1c(SCC(=O)N2CCN(c3ccccn3)CC2)nnc1N1CCOCC1,1,x,x,x,x,x,
CN1CCN(C2=Cc3ccccc3Sc3cc(F)c(F)cc32)CC1,0,123,107,10,x,x,
Cc1cc(C)nc(-n2ncc3c2CC(c2ccccc2)CC3=O)n1 (stereo not given),19,120,104,12,x,x,
N#Cc1c(-c2ccccc2)cc(-c2ccccc2)[nH]c1=O,60*,101,99,-4,x,x,GRK2 CP2=4;FAM quench SP=100
N#CC1=C2SCN(Cc3ccco3)CN2C(=O)CC1c1c(F)cccc1Cl (stereo not given),88*,109,105,6,-3,100,
NC(=O)[C@@H]1CCCNc2c(I)cc([N+](=O)[O-])cc2C(=O)N[C@@H](CCC(=O)O)C(=O)N[C@@H](CO)C(=O)N1,88*,101,97,2,-15,129,
Cc1nn(Cc2ccccc2)c(=O)n1N(C)c1ncc(C(F)(F)F)cc1Cl,0,109,104,5,x,x,

# Source: PubChem BioAssay (NMMLSC)
